Experimental data: PubChem BioAssay AID1851 (National Center for Advancing Translational Sciences (NCATS), 2009)
Where “and” joins values, the source holds several entries; their conditions need not be identical. Equal entries are not always repeated. The whole screen tested about 16,000 compounds, of which about 5,800 (36%) were called active. Roughly 23% stayed inconclusive and do not appear here. Calls come from the whole dose curve; as a rule, active = well fitted curve in the direction sought with a large enough effect; inconclusive = small, poorly fitted or top-dose-only effect, or effect the other way; inactive = no such curve, though single readings can be large or run the other way. The list shows a part of the results. Where a structure was tested more than once in an assay, its records may differ in their call.

Molecular target: Cytochrome P450 2C19 (Homo sapiens) (UniProt P33261)
Sequence (P33261 whole entry, looked up): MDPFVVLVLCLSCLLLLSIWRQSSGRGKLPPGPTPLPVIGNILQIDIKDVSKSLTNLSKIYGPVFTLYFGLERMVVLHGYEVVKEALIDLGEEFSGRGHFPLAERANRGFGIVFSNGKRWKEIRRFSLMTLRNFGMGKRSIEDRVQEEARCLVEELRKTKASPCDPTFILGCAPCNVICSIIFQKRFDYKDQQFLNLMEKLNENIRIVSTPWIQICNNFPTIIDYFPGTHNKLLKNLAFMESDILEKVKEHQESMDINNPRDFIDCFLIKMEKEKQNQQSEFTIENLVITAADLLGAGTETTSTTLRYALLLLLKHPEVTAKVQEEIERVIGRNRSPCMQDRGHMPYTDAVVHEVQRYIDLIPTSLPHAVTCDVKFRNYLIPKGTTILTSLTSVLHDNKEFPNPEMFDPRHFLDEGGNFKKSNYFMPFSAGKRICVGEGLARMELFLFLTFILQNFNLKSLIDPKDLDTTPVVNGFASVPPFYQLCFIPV
Assay: Cytochrome panel assay with activity outcomes
Settings: recombinant CYP, pro-luciferin dealkylation, luminescence, p450-cyp2c19; series mostly up to 57.1 µM
% is set by controls: 0 for no effect and ±100 for the full control effect.

Compound | AC50 | activity, negative = inhibition
O=C(O)c1cc2ccccc2c(S(=O)(=O)O)c1O | – | 23.2% [at 11.4 µM] (inactive)
CCCN1C[C@@H](CSC)C[C@H]2c3cccc4[nH]cc(c34)C[C@@H]21 | inactive | –
O=S(=O)(Nc1ccc(Cc2ccncc2)cc1)c1ccc(Cl)c(Cl)c1 | 0.0251 µM (active) | –
CCC(=O)N(Cc1ccco1)c1nc(-c2ccccc2)cs1 | 5.62 µM (active) | –
CCNC(=O)c1c(NC(C)=O)sc2c1CCCC2 | inactive | –
O=S(=O)(c1ccccc1)N1CCC2(CCCN(c3ccccc3)C2)CC1 | 1.58 µM (active) | –
Cc1cccc2sc(NC(=O)C3c4ccccc4Oc4ccccc43)nc12 | 2.51 µM (active) | –
CNc1ncncc1-c1ccc(C(=O)N(C)C)cc1 | 25.1 µM (active) | –
COc1ccc(OC)c2[nH]c(=O)c(CCNS(=O)(=O)c3ccc(C)cc3)cc12 | 15.8 µM (active) | –
CCOC(=O)C1=C(C)C(c2ccccc2OC)NC(=S)N1 (stereo unspecified) | 5.62 µM (active) | –
Nc1nc2c(c(=O)[nH]1)N(C=O)[C@H](CNc1ccc(C(=O)N[C@@H](CCC(=O)O)C(=O)O)cc1)CN2 | – | 4.69% [at 25.6 µM] (inactive)
CCc1ccc(N2C(=O)c3ccc4c5c(ccc(c35)C2=O)CC4)cc1 | 3.16 µM (active) | –
Cc1cc(CNC(=O)[C@H]2C[C@@H]2[C@H](NP(=O)(c2ccccc2)c2ccccc2)c2ccccc2)nn1C | inactive | –
CNc1nc(-c2ccoc2)nc2ccccc12 | inactive | –
C[C@@H](N=C(N)N)C(=O)O | – | 36.5% [at 11.4 µM] (inactive)
CCn1c(C)nc2cc(C(=O)NNS(=O)(=O)c3ccccc3F)ccc21 | inactive | –
CC(C)NC(=O)N1CCC2(CC1)CCN(C(=O)c1cccc(F)c1)CC2 | inactive | –
CC(=O)NCCNc1nc(-c2ccccc2C)nc2ccccc12 | inactive | –
FC(F)(F)c1ccccc1-c1cc(NCc2cccnc2)ncn1 | 10 µM (active) | –
C=CCNC(=O)/C(=C\c1ccc2c(c1)OCO2)NC(=O)c1ccc(Br)cc1 | 8.91 µM (active) | –
O=C1Nc2ccc([N+](=O)[O-])cc2C1(O)N1CCCCCC1 (stereo unspecified) | 10 µM (active) | –
COCCn1c(=O)c(C)nc2cnc(N3CCNCC3)nc21 | inactive | –
O=C1CC(NCCC2=CCCCC2)C(=O)N1c1cccc(Cl)c1Cl (stereo unspecified) | 4.47 µM (active) | –
O=C(/C=C/c1ccccc1)NC(NC(=S)Nc1ccc(Cl)cc1)C(Cl)(Cl)Cl (stereo unspecified) | 3.55 µM (active) | –

Compound | AC50 | activity, negative = inhibition
c1cncc(-c2ccc3ncnc(NCCN4CCOCC4)c3c2)c1 | inactive | –
NS(=O)(=O)c1ccc(N=Nc2cc3ccccc3c(C(=O)O)c2O)cc1 | – | -28.9% [at 11.4 µM] (inactive)
COc1ccc(-n2c(C)n[nH]c2=O)cc1OC | inactive | –
CC(C)=C[C@H]1[C@@H](C(=O)Oc2ccccc2C(C)C)C1(C)C | 1.26 µM (active) | –
Cc1cccc(C(=O)O)c1C[C@H]1NCC[C@H]2c3ccccc3N[C@@H]12 | – | 3.69% [at 11.4 µM] (inactive)
Cc1cc(NC(=O)CSc2nnc(-c3ccccc3)n2Cc2ccco2)no1 | 10 µM (active) | –
CC(=O)NCCNc1ncncc1-c1ccccc1C(F)(F)F | inactive | –
CCOC(=O)C1(C(=O)O)NC(=O)CC1c1ccccc1 (stereo unspecified) | inactive | –
Clc1ccc(CSc2nnc(-c3sccc3-n3cccc3)o2)cc1 | 1.12 µM (active) | –
COc1cccc(Cn2c(=O)c(-c3cccs3)nc3cnc(N4CCN(C)CC4)nc32)c1 | inactive | –
COc1ccccc1CN1CC[C@@]2(CCCN(S(C)(=O)=O)C2)C1 | inactive | –
O=S(=O)(c1ccccc1)c1cnc(-c2cccnc2)nc1-c1ccc(Cl)cc1Cl | 5.01 µM (active) | –
CC(C)n1nnnc1-c1cc(Cl)cc(Cl)c1 | 7.94 µM (active) | –
C/C(=N\NC(=O)CSCc1ccc(Cl)cc1)c1ccc2c(c1)OCCO2 | 1.26 µM (active) | –
COc1ccc2c(OC)c3ccoc3nc2c1OC | – | -42.9% [at 25.6 µM] (inactive)
COc1cccc(/C=N/NC(=O)c2c(-c3ccccc3)noc2C)c1 | 2 µM (active) | –
O=c1cnc2cnc(Oc3ccccc3)nc2n1CCc1ccccc1 | 6.31 µM (active) | –
O=C1NCC2(CCN(CCc3ccccc3)CC2)O1 | inactive | –
COc1ccc(/C=N/NC(=S)NC2CCS(=O)(=O)C2)cc1OC (stereo unspecified) | inactive | –
CC(C)N1CCN(c2ccncc2S(=O)(=O)N2CCCCC2)CC1 | – | -23.9% [at 11.4 µM] (inactive)
C=CCSc1nc(Oc2ccccc2)c2sccc2n1 | 2.24 µM (active) | –
N#Cc1c[nH]n2c(=O)c3c(nc12)CCCC3 | inactive | –
O=C(COc1ccccc1Cl)Nc1cc(Cl)ccc1Oc1ccccc1 | 1 µM (active) | –
O=c1c(-c2cccs2)nc2cnc(Oc3ccccc3)nc2n1Cc1cccs1 | inactive | –

Compound | AC50 | activity, negative = inhibition
FC(F)(F)c1nnc2c(Sc3ccccc3)nc3ccc(Cl)cc3n12 | 1.41 µM (active) | –
COc1cc(CNC2CCCC2)cc(Cl)c1OCc1ccccc1Cl | 2.24 µM (active) | –
O=c1n(CCCN2CCN(c3cccc(Cl)c3)CC2)nc2ccccn12 | inactive | –
CCN1C(=O)[C@H]2[C@H]3[C@H](O)[C@H](O)C/C(=N/O[C@@H](C)c4cn([C@H]5COC[C@H]5O)nn4)[C@@H]3CC[C@@H]2C1=O | – | 27.9% [at 11.4 µM] (inactive)
C[C@]1(OC(=O)/C=C\c2ccccc2)C[C@@H](O)[C@@]2(O)C=CO[C@@H](O[C@H]3O[C@@H](CO)[C@@H](O)[C@@H](O)[C@@H]3O)[C@H]21 | – | -17.6% [at 25.6 µM] (inactive)
CO[C@H]1COC(=O)[C@@H](CCSC)NC(=O)C/C=C\[C@@H](C)[C@H](OC)COC(=O)[C@@H](OCc2ccccc2)/C=C\[C@@H]1C | – | -26% [at 11.4 µM] (inactive)
O=C(c1csnn1)N1CCC2(CC1)CN(c1ccccn1)C2 | inactive | –
CCCCNC(=O)NS(=O)(=O)c1ccc(C)cc1 | – | 24.1% [at 25.6 µM] (inactive)
CC(C)C(=O)Nc1ccc(C(=O)NNC(=O)C(c2ccccc2)c2ccccc2)cc1 | inactive | –
C[C@@H](C(=O)O)[C@@H]1C[C@@]1(C)[C@@H](NC(=O)OCc1ccccc1)c1ccccc1 | inactive | –
CN(CCc1ccccn1)c1ccc2c(c1)C(=O)c1ccccc1-2 | 2.51 µM (active) | –
Cn1c(=O)c(CCc2ccccc2)nc2cnc(Oc3ccccc3)nc21 | 25.1 µM (active) | –
Cc1[nH]n(-c2ccccc2)c(=O)c1CCOC(=O)c1cccc(C(F)(F)F)c1 | 3.55 µM (active) | –
O=C(CSc1nc2ccccc2o1)N1c2ccccc2Sc2ccc(Cl)cc21 | 2.51 µM (active) | –
CSC(=N)N | inactive and 631 nM (active) | –
CC(C)CCNC1=NCCCCC1 | inactive | –
Cc1nc(-c2c(C(F)(F)F)noc2-c2ccc(O)cc2O)cs1 | 1.26 µM (active) | –
COc1ccc(-c2nc3cnc(OC)nc3n(Cc3cccc(OC)c3)c2=O)cc1 | inactive | –
CCCCCCCCOC1OC(CO)C(O)C(O)C1NC(C)=O (stereo unspecified) | inactive | –
Cc1ccnc(NS(=O)(=O)c2ccc(N=[N+]=[N-])cc2)n1 | – | 39.6% [at 11.4 µM] (inactive)
CN1CC(c2ccccc2)C2(COc3ccccc3C2=O)C12C(=O)Nc1ccccc12 (stereo unspecified) | 1.12 µM (active) | –
O=C(O)CCCC[C@H]1CCSS1 | inactive | –
COc1cc(C)ccc1OCCCOc1ccccc1Br | 0.501 µM (active) | –
Cc1cc(NC(=O)CSc2nc3ccccc3c(=O)n2CCCC(=O)NCc2ccco2)n[nH]1 | 2.24 µM (active) | –

Compound | AC50 | activity, negative = inhibition
O=C(O)c1cc2cc(Cl)ccc2oc1=O | inactive | –
Cc1ccccc1-c1cc(C(=O)Nc2nc3c(s2)CCCC3)c2ccccc2n1 | 4.47 µM (active) | –
N#Cc1c(-c2ccccc2)nc2n(c1=O)CCS2 | 15.8 µM (active) | –
Cc1cccc(CNc2ncncc2-c2cccc(NS(C)(=O)=O)c2)c1 | 6.31 µM (active) | –
CC(C)(C)c1ccc(O)c(CN(Cc2c(O)ccc3ccccc23)C2CCCCC2)c1 | 2 µM (active) | –
NC(=O)C(=O)O | inactive | –
CC1(C)C(=O)C(c2ccccc2)=C2CN3C(=O)N(CCc4ccccc4)C(=O)C3(Cc3ccccc3)C=C21 (stereo unspecified) | inactive | –
FC(F)(F)c1ccccc1-c1nc(N2CCOCC2)c2ccccc2n1 | 15.8 µM (active) | –
COCC(=O)N1CCC[C@@]2(CCN(c3ncccn3)C2)C1 | inactive | –
O=C(O)c1cc2cc(OCc3ccccc3)ccc2[nH]1 | inactive | –
COc1ccc2nccc(C(=O)O)c2c1 | inactive | –
CCCN(CCC)C[C@@H]1CCCCN1CCNC(=O)N1c2ccccc2C(=O)Nc2cccnc21 | 7.94 µM (active) | –
CCNc1ncc2nc(-c3cc(F)cc(F)c3)c(=O)n(CCC#N)c2n1 | inactive | –
Cc1ccc(S(=O)(=O)N[C@H](CO)C(=O)O)cc1 | – | -10.2% [at 11.4 µM] (inactive)
COc1ccc(OC)c2[nH]c(=O)c(CCNC(=O)COc3ccccc3)cc12 | 14.1 µM (active) | –
Cc1cc(C=C(C#N)C#N)c(C)n1-c1ccccc1 | 1 µM (active) | –
CCN1CCc2nc(N)oc2CC1 | inactive | –
Cc1ccc(C2=Nc3ccccc3S[C@@H](c3cccc([N+](=O)[O-])c3)C2)cc1 | 3.98 µM (active) | –
CC12COC3(C(=O)Nc4nccs4)CC1CCC32C (stereo unspecified) | 2.24 µM (active) | –
CCCCN1C(=O)NC(NC(=O)c2ccco2)(C(F)(F)F)C1=O (stereo unspecified) | 8.91 µM (active) | –
CN(C)CCNC(=O)c1cc(Br)ccc1Cl | inactive | –
CN(C)CCOC(=O)c1ccc(N)cc1 | – | -21.2% [at 11.4 µM] (inactive)
CCOC(=O)C1CCCN(C(=O)CCCOc2cc(=O)n(C)c3ccccc23)C1 (stereo unspecified) | 6.31 µM (active) | –
COc1cc(/C=N/NC(=O)c2ccncc2)ccc1OC(=O)c1ccc([N+](=O)[O-])cc1 | 14.1 µM (active) | –
